Hits are enriched below; roughly 11% of the tested compounds scored in any of these assays.
HCV inhibitor: HCV inhibition; Huh7.5.1 HCVcc-Cre infection, luciferase reporter, 44 h; Potency, µM (series often up to 41.8 µM), without a hit: at the highest dose activity change, negative = inhibition, hits mostly inhibitors; actives 3.4% (n = 340,000); also: % is scaled to controls: 0 for no effect and ±100 for the full control effect
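HCVcc-Cre virus at an moi near 0.5 was added right after compound to cells cultured 4 h from seeding (1,000 cells/well). Luciferase activity was determined 44 h later, 15 min after substrate addition at RT.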
Pf growth 96h: inhibits malaria parasite growth, 96 h; P. falciparum luciferase reporter growth, 96 h; Potency, µM (top dose mostly 28.7 µM), for inactives: top-dose activity change, negative = inhibition, usual class: inhibitors; actives 6.9% (n = 320,000); also: % is scaled to controls: 0 for no effect and ±100 for the full control effect
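Plates of compound plus infected erythrocytes (2% hematocrit, 0.05% parasitemia final) incubate 96 hours, 37 C, 5% CO2. Detection reagent added; reduced luminescence from the parasites' luciferase reporter flags inhibition.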
Vaccinia Venus: inhibitors of vaccinia virus (Venus reporter) | Vaccinia virus Venus reporter expression, fluorescence | Potency, µM (highest dose often 36.5 µM), for inactives: at the top dose activity change, negative = inhibition, hits mostly inhibitors | actives 0.46% (n = 330,000) | AID 720580; calls by dose curve; tested in A549 cells; also: % is scaled to controls: 0 for no effect and ±100 for the full control effect; nearly all actives have a fitted effect of over 30% in size
VACV mCherry inh: inhibitors of vaccinia virus infection (mCherry reporter signal). AID 720579. Vaccinia virus mCherry reporter infection, fluorescence. actives 0.63% (n = 310,000). Potency, µM (titrated, usually from 36.5 µM), without a hit: at the top dose activity change, negative = inhibition, most hits filed as inhibitors; calls by dose curve; tested in A549 cells; also: % is scaled to controls: 0 for no effect and ±100 for the full control effect; nearly all actives have a fitted effect of over 35% in size
Pf growth 48h: inhibits P. falciparum growth in the first generation, 48 h | actives 5.9% (n = 310,000) | Potency, µM (series often up to 28.7 µM), for inactives: at the top dose activity change, negative = inhibition, hits mostly inhibitors | P. falciparum luciferase growth in erythrocytes, 48 h; also: % is scaled to controls: 0 for no effect and ±100 for the full control effect
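Growth was read as firefly luciferase luminescence after a 48 h, 37 C, 5% CO2 exposure of compounds to reporter-bearing P. falciparum cultures (0.1% parasitemia, 2% hematocrit final) in Albumax-supplemented RPMI 1640.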
NS1 function inh: inhibitors of influenza NS1 protein function. Potency, µM (highest dose often 46.1 µM), for the others: at the highest dose activity, positive = more growth. actives 0.4% (n = 270,000). AID 2326; calls by dose curve; also: actives are rising curves; nearly all actives have a fitted effect of over 50% in size
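S. cerevisiae expressing influenza A NS1, grown in glucose, washed, then diluted 1:100 into pH 6.0 -URA galactose medium with 23 nl compound. Growth recovery read as OD600; NS1-free strain serves as control.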
* hit, by the source's call; ! = repeats disagree. Unless noted, calls follow the shape of the dose curve; as a rule, active = well fitted inhibition curve with a large enough effect; inconclusive = small, poorly fitted or top-dose-only effect, or another doubt; inactive = no such curve, though single readings can be large or run the other way. Potency is read from the fitted curve at half-maximal effect.

For COc1ccc(-c2ccc(SCC(=O)NC3CCCCC3)nn2)cc1 the results were HCV inhibitor 4%, Pf growth 96h 3%, Vaccinia Venus -13%, VACV mCherry inh -13%, Pf growth 48h 94% and NS1 function inh 14%.
`CC(=O)N(C)c1ccc(NC(=S)Nc2cccc3ccccc23)cc1` gave HCV inhibitor -3%, Pf growth 96h inconclusive, Vaccinia Venus -3%, VACV mCherry inh inactive, Pf growth 48h 1% and NS1 function inh 15%.
Screening COc1ccc(-c2sc(Nc3ccccc3)n[n+]2-c2ccc(F)cc2)c(C)c1C returned HCV inhibitor -18%, Pf growth 96h 10µM*, Vaccinia Venus -12%, VACV mCherry inh inconclusive, Pf growth 48h inconclusive and NS1 function inh -7%.
For COc1ccc(NC(=S)/N=C(\N)Nc2nc(C)c3ccc(C)cc3n2)cc1 the results were HCV inhibitor 11µM*, Pf growth 96h -12%, Pf growth 48h 12µM* and NS1 function inh inconclusive.
`Cc1nn(CCc2nn[nH]n2)c2nc(-c3ccccc3)cc(C(F)(F)F)c12` gave HCV inhibitor 7%, Pf growth 96h 0% and Pf growth 48h -4%.
For COCCn1c(=O)[nH]c2cc(C(=O)NCc3ccccc3)ccc2c1=O the results were HCV inhibitor inconclusive, Pf growth 96h 1.5µM* and NS1 function inh -1%.
CC(C)(C)C(=O)Nc1ccc(Sc2ccc([N+](=O)[O-])cc2)cc1 was read as HCV inhibitor inconclusive, Pf growth 96h 2.3µM*, Vaccinia Venus -16%, VACV mCherry inh inactive, Pf growth 48h inconclusive and NS1 function inh 14%.
`CNC(=O)c1sc(N2N=C3/C(=C/c4ccccc4)CCCC3C2c2ccccc2)nc1C` (stereo unspecified) gave HCV inhibitor 10µM*, Pf growth 96h 3.3µM*, Pf growth 48h inconclusive and NS1 function inh 14%.
`CN1CCN(c2nc(-c3ccc(Br)cc3)nnc2-c2ccccc2)CC1` gave HCV inhibitor inconclusive, Pf growth 96h -6%, Vaccinia Venus -28%, VACV mCherry inh inconclusive, Pf growth 48h inconclusive and NS1 function inh -7%.
Screening CCOCCCn1c(SC(C(=O)Nc2cc(C)ccc2C)c2ccccc2)nnc1-c1ccc(Cl)cc1 (stereo unspecified) returned HCV inhibitor inconclusive, Pf growth 96h 9.3µM*, Vaccinia Venus 1%, VACV mCherry inh -14%, Pf growth 48h 12µM* and NS1 function inh inconclusive.
`CCCS(=O)(=O)NC(=O)C1(C)CCN(C(=O)c2ccc(F)c(Cl)c2)C1` (stereo unspecified) gave Vaccinia Venus 4% and VACV mCherry inh 12%.
c1ccc2c(CNC3CCCCCC3)c[nH]c2c1 was read as HCV inhibitor 8%, Pf growth 96h 10µM* and NS1 function inh -8%.
CN1/C(=C\C(=O)COC(=O)c2ccc([N+](=O)[O-])o2)C(C)(C)c2ccccc21 was read as HCV inhibitor 22%, Pf growth 96h 13µM*, Vaccinia Venus -4%, VACV mCherry inh inactive and Pf growth 48h inconclusive.
Screening OCC1(CCOc2ccccc2)CCN(C2Cc3ccccc3C2)CC1 returned HCV inhibitor -2%, Pf growth 96h inconclusive, Pf growth 48h 8.3µM* and NS1 function inh 0%.
For C=CCC1NS(=O)(=O)OC2CCCCC12 (stereo unspecified) the results were HCV inhibitor 45%, Pf growth 96h 12%, Vaccinia Venus -13%, VACV mCherry inh inactive, Pf growth 48h 6% and NS1 function inh 16%.
`Cc1c(CCC(=O)NCCCn2ccnc2)c(=O)oc2cc3occ(C(C)(C)C)c3cc12` gave HCV inhibitor inconclusive, Pf growth 96h inconclusive, Vaccinia Venus -26%, VACV mCherry inh -28%, Pf growth 48h inconclusive and NS1 function inh 4%.
`COc1ccc(CNC(=O)c2cc3c(=O)n(C)c4ccccc4c3n2C)c(OC)c1` gave Vaccinia Venus -7% and VACV mCherry inh -10%.

Bioassay records as filed in PubChem.
